Results reported in ChEMBL document CHEMBL3988442, “University of Dundee, Small-Polar-MMV Screening Library” (2021).
Out of some 85,000 compounds screened, about 440 (0.52%) showed an effect of 50% or more. The list comes from a sample in which strong results are over-represented; it also holds similar structures and randomly drawn compounds.

Assay: In vitro enzyme assay to detect hydrolysis of chlorophenol red-beta-D-[…] directly proportional to the number of Toxoplasma stably expressing beta-galactosidase
Type: functional, organism-based, Toxoplasma gondii
Set-up: scale not given: in the data most compounds retested in dose-response had high values

Row | Structure (SMILES) | Percent Effect (50 µM) [%] | Percent Effect (10 µM) [%]
1 | Cc1cc(C(=O)N2CCN(c3nc4c(C(C)C)cccc4s3)CC2)on1 | – | 83.09
2 | CN(C)c1ncccc1CNC(=O)c1ccoc1 | -3.271 | –
3 | N[C@@H]1CCO[C@H]1c1ccnn1-c1ccccc1 | -18.85 | –
4 | CC(C)(C)OC(=O)NCCC(=O)NCC(O)c1cccc(F)c1 (stereo not drawn) | – | -9.599
5 | CC(C)C(CC(=O)NCC(N)=O)c1ccccc1 (stereo not drawn) | 0.4392 | –
6 | NC1CCN(Cc2ccccc2)C1=O (stereo not drawn) | 57.3 | –
7 | Cc1ccc(C(=O)N2CCN(C(C)C(N)=O)CC2)s1 (stereo not drawn) | 98.87 | –
8 | CN(C)C1CCN(C(=O)CN(C)S(C)(=O)=O)CC1 | -9.436 | –
9 | CNc1ncc2c(n1)CN(CCc1ccc(Cl)cc1)C2=O | – | -35.33
10 | CC1(C)CNC(=O)c2nc(CCN3CCCC3)[nH]c2C1 | -0.3782 | –
11 | NC(=O)NCC1CCCN1 (stereo not drawn) | 26.88 | –
12 | Cc1cc(C)n(CC(=O)N2CC(C)OCC2(C)C)n1 (stereo not drawn) | 5.036 | –
13 | O=C(Nc1ccccn1)N1CCCN(C2CC2)CC1 | 3.024 | –
14 | Cn1cc(NC(=O)CCc2ccccn2)cn1 | -11.54 | –
15 | CCC(N)C(=O)N1CCN(c2ccncc2Cl)CC1 (stereo not drawn) | 0.3763 | –
16 | CS(=O)(=O)N1CCOCC2(CCN(c3ccccn3)C2)C1.O=C(O)C(F)(F)F (stereo not drawn) | – | 93.48
17 | CCN1C[C@H](NC(=O)c2cccn2C(C)C)[C@@H](OC)C1 | -5.083 | –
18 | COCC1CCN(Cc2ccc(NC(C)=O)cc2)C1 (stereo not drawn) | -11.02 | –
19 | NC(=O)CN1CCn2cccc2C1c1ccccc1 (stereo not drawn) | -16.03 | –
20 | O=C([C@@H]1CCO[C@@H]2CCN(CC3CC3)C[C@H]21)N1CCCC1 | – | -7.409
21 | CCCC(C)C(=O)N1CCOCC1 (stereo not drawn) | -3.427 | –
22 | OC1(CNCCOCc2ccc(Cl)cc2)CCCNC1 (stereo not drawn) | 57.1 | –
23 | CC(=O)c1cccc(OCC(=O)NC2CCCC2)c1 | -4.665 | –
24 | Cc1cn2c(n1)C(CNCc1cnn3ccccc13)CCC2 (stereo not drawn) | – | -1.725
25 | CCCn1cc(-c2ccnc(NC3CCc4ccccc4C3)n2)c(C)n1 (stereo not drawn) | – | 39.11
26 | NC(=O)C(NC(=O)C1CC=CC1)c1ccc(F)cc1 (stereo not drawn) | -2.351 | –
27 | CCCc1nc(NCCCOCC)c2c(n1)c(C)nn2CC | – | 72.53

Row | Structure (SMILES) | Percent Effect (50 µM) [%] | Percent Effect (10 µM) [%]
28 | CC(C)N1CCCN(c2nc(-c3cccnc3)nc3c2cnn3C)CC1 | – | 55.95
29 | CCN(CC)S(=O)(=O)N1CCNCC1 | -3.294 | –
30 | CC(C)C1=NOC2(CCN(Cc3c[nH]c4ccccc34)CC2)C1 | – | 33.52
31 | Cc1cc(=O)cc(C(=O)NCCC(C)n2ccnc2)o1 (stereo not drawn) | 85.97 | –
32 | Cc1ccc(CN2Cc3nnn(C)c3C(COCc3ccccc3)C2)s1.O=C(O)C(F)(F)F (stereo not drawn) | – | 57.56
33 | O=C(CN1CCNCC1)c1ccccc1Cl | -6.338 | –
34 | Nc1cc(-c2c[nH]nc2C2CCN(C(=O)C3CCCC3)C2)ccn1 (stereo not drawn) | – | 5.055
35 | CCCn1c(NCCc2ccccc2)nc2c(C)nn(C)c2c1=O | – | 74.28
36 | CCc1nc(NCCCOC)c2c(n1)c(C)nn2C | – | 6.336
37 | O=C(NCCO)Nc1nc2ccccc2s1 | 9.255 | –
38 | COCCC(=O)N(C)C(C)Cc1ncccc1C (stereo not drawn) | -3.603 | –
39 | Cc1ccc(Cn2cc(Br)c(NS(C)(=O)=O)n2)cc1 | – | 20
40 | CC(C)OCCN1CCC(O)CC1 | 2.889 | –
41 | CC(C)C(=O)N1CC[C@H]2N(C)CC[C@@]2(C(=O)Nc2ccccc2)CC1 | – | -18.9
42 | Cc1ncc(CNC(C)(C)CO)c2cc(C(=O)c3ccc(Br)cc3)oc12 | – | 20.02
43 | COC(=O)c1ccc(C(=O)NC2(C#N)CCCC2)cc1 | -9.94 | –
44 | O=C(NCC(O)C1CCCCC1)[C@@H](O)c1ccccc1 (stereo partly drawn) | -2.815 | –
45 | CCOc1ccccc1Nc1nc2c(C)nn(C)c2c(=O)n1C | – | 17.23
46 | Cn1nccc1NC(=O)N1CCOCC1C1CC1 (stereo not drawn) | -2.135 | –
47 | CNC(=O)CS(=O)(=O)Cc1cc(=O)n(C)c(=O)n1C | 9.101 | –
48 | CCCc1nc(C(=O)NCCc2cccnc2)cs1 | -0.1814 | –
49 | CNC(=O)CN1CCC(NC(=O)c2cccs2)CC1 | -6.649 | –
50 | CCc1nnc(Nc2cc(C)nc(C3CCN(c4ncccn4)C3)n2)s1 (stereo not drawn) | – | 8.527
51 | Cn1nc(C(=O)NC2CC2)cc1NC(=O)C1CC1 | – | -1.586
52 | CSc1ccc(CN(CCO)Cc2nccn2C)cc1 | – | 19.56
53 | CCNc1nc(-c2cccnc2)c(-c2ccnc(NCCO)n2)s1 | – | 32.17
